An excerpt weighted towards active compounds, which were near 22% of everything screened.
CYP2C9 inh = human CYP2C9 inhibition. P11712. CYP2C9 Supersomes, luciferin-H conversion, luminescence. inhibition, % at 5 µM. 20% of 96,000 active. AID 777;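 active means blocking of liver enzyme CYP2C9 beyond about 50% at 5 µM, limit read from the data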
E-sel TNF inh = blocks E-selectin expression induced by TNF alpha; HUVEC TNFa-induced E-selectin immunofluorescence, high content; inhibition, % at 2 µM; 0.71% of 120,000 active; AID 1246;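 active means inhibition above the batch mean plus 3 SD, and confirmed as a hit on visual image review, cut at about 43% in these data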;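 further: 0% = TNF-stimulated DMSO wells and 100% = unstimulated control wells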
CYP2C19 inhib = inhibitors of human CYP2C19; P33261; CYP2C19 Supersomes, luciferin-H EGE luminescence, 30 min; inhibition, % at 5 µM; 21% of 96,000 active; AID 778;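 active means CYP2C19 inhibition above a set limit at 5 µM in the primary screen, cut at about 50% in these data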;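 further: plate controls were negative control wells for no effect and 2.5 mM tranylcypromine positive control for full effect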
Target sequence (P33261 whole entry, looked up): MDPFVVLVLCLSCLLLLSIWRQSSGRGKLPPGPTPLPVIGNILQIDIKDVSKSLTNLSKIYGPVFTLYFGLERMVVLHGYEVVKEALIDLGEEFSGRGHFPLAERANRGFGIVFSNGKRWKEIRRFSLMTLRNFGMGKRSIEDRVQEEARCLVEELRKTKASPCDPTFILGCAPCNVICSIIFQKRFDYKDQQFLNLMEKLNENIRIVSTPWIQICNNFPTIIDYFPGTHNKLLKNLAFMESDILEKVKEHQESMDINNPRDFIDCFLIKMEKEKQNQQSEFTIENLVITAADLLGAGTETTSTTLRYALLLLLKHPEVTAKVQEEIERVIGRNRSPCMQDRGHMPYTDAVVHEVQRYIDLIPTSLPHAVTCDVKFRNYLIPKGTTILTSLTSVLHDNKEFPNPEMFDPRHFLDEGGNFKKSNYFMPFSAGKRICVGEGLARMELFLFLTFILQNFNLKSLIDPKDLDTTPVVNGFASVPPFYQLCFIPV
CYP2C9 act = CYP2C9 (human) activation | P11712 | recombinant CYP2C9, luciferin-H conversion, luminescence; hits give high values; factor 1 = untreated enzyme, 0 = blocked | activation factor at 5 µM | 1.4% of 96,000 active | AID 1024;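 active means activation factor of 2 or more for CYP2C9 at a 5 µM dose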;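 further: 0 = sulfaphenazole-blocked wells and 1 = vehicle-only wells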
CYP2C19 act = cytochrome P450 2C19 (human) activation | 96,000 tested, under 10 active | recombinant CYP2C19, luciferin-H EGE luminescence; hits give high values; 0 = fully inhibited enzyme, 1 = untreated enzyme | P33261 | activation factor at 5 µM;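 active means activation factor of at least 2 at 5 µM in the primary screen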;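 further: 0 = wells with 2.5 mM tranylcypromine and 1 = vehicle-only wells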
cytoskel mod = cytoskeleton assembly modification. HUVEC TNFa F-actin phalloidin imaging, high content. inhibition, % at 2 µM. 0.18% of 91,000 active. AID 836;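 active means inhibition above the batch mean plus 3 SD and confirmed as a hit by visual image inspection, cut at about 30% in these data, passing the limit was not always enough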
Active calls of the source: *; . = not tested or not shown.

SMILES | CYP2C9 inh | E-sel TNF inh | CYP2C19 inhib | CYP2C9 act | CYP2C19 act | cytoskel mod
O=C(Nc1cccc(F)c1)C1CC(=O)N(c2ccc(Br)cc2)C1 (stereo not drawn) | 63* | 15 | 63* | 0.4 | 0.4 | -10
CC(C)(C)c1ccc(Oc2cccc(C3CC(=O)C(C4NCCc5ccccc54)C(=O)C3n3cncn3)c2)cc1 (stereo not drawn) | 34 | -21 | -8 | 0.7 | 1.1 | 22
CC(=O)Nc1ccc(C(=O)CS(=O)(=O)c2ccc(C)cc2)cc1 | 59* | 1 | 41 | 0.4 | 0.6 | 2
CCC(=O)c1cc2c(cc1NC(=O)c1ccc(C)cc1)OCCO2 | 23 | -6 | -1 | 0.8 | 1 | -9
CC(C)(C)NC(=O)c1ccc(COc2ccccc2Br)o1 | 10 | . | 44 | 0.9 | 0.6 | 6
COc1ccc(CCC(=O)Nc2ccc(-c3noc(-c4ccc(OC)c(OC)c4)n3)cc2)cc1 | 69* | -9 | 16 | 0.3 | 0.8 | -14
O=C(COC(=O)c1ccccc1NC(=O)c1ccco1)NCC1CCCCC1 | 95* | . | 79* | 0.1 | 0.2 | 10
C/C(=C/C(=O)Nc1cccc(F)c1)N1CCCC1 | . | 7 | . | . | . | .
COc1ccc(CNC(=O)C2CSC(c3ccc(OC)cc3)N2C(C)=O)cc1 (stereo not drawn) | 35 | -1 | 21 | 0.6 | 0.8 | -8
COc1ccc2ccccc2c1CN1CCN(C)CC1 | 11 | 13 | 3 | 0.9 | 1 | .
COc1cccc(C2CC(c3cccc(C)c3)n3ncnc3N2)c1 (stereo not drawn) | 67* | 8 | 74* | 0.3 | 0.3 | .
COc1cccc(C2=NOC(C(=O)Nc3cccc(C(C)=O)c3)C2)c1 (stereo not drawn) | 21 | . | 36 | 0.8 | 0.6 | 35
Cc1cc2c(cc1C)CSC(c1ccccc1O)SC2 | 14 | 10 | 18 | 0.9 | 0.8 | -4
COc1ccc(C2C(C#N)=C(N)Oc3n[nH]c(C)c32)cc1Cn1nnc2ccccc21 (stereo not drawn) | 68* | -3 | 46 | 0.3 | 0.5 | 9
Cc1ccc(N2C(=O)C(Cl)=C(NCc3ccccc3)C2=O)c(C)c1 | 53* | -3 | 51* | 0.5 | 0.5 | 6
C=CCNC(=O)COc1ccc(Br)cc1Cl | 43 | . | 93* | 0.6 | 0.1 | -17
CC(=O)Nc1ccc(NC(=O)CSc2nnc(-c3ccccc3)n2Cc2ccc3c(c2)OCO3)cc1 | 30 | -15 | 25 | 0.7 | 0.8 | 41
CCN1C(=O)c2cccc3c(S(=O)(=O)NCCCN4CCOCC4)ccc1c23 | 46 | . | 54* | 0.5 | 0.5 | -26
COc1cc(C(=O)NC2CCN(Cc3nnnn3Cc3cccs3)CC2)cc(OC)c1OC | 36 | -53 | 5 | 0.6 | 1 | 8
CCN(CC(=O)Nc1ccc2c(c1)OCCO2)S(=O)(=O)c1ccc(C)cc1 | 76* | 17 | 24 | 0.2 | 0.8 | -8
COC(=O)CSc1nnc(-c2ccoc2C)n1-c1ccc(OC)cc1 | 8 | -5 | 39 | 0.9 | 0.6 | -11
Cc1ccc(NC(=O)c2ccccc2)s1 | 38 | -21 | 58* | 0.6 | 0.4 | -22
Cc1ccc(NC(=O)N2CCC(C(=O)NCCC3=CCCCC3)CC2)cc1 | -2 | 40* | 7 | 1 | 0.9 | -4
c1ccn2c(SCc3ccc4c(c3)OCO4)nnc2c1 | 8 | . | 65* | 0.9 | 0.3 | -5
CC1=C(C(=O)OC(C)C)C(c2ccccc2Cl)CC(=O)N1 (stereo not drawn) | 7 | -2 | 87* | 0.9 | 0.1 | 14
SMILES | CYP2C9 inh | E-sel TNF inh | CYP2C19 inhib | CYP2C9 act | CYP2C19 act | cytoskel mod
CC1Cc2ccccc2N1C(=O)Cc1cccs1 (stereo not drawn) | -6 | 16 | 29 | 1.1 | 0.7 | -14
COCC(C)NS(=O)(=O)c1ccc(C)cc1 (stereo not drawn) | -8 | -4 | 17 | 1.1 | 0.8 | -10
CN(CC(=O)O/N=C(\N)c1ccccn1)S(=O)(=O)c1cc(Cl)ccc1Cl | -54 | -33 | 14 | 1.5 | 0.9 | -7
COc1ccc(C(=O)NCC23C=CC(O2)C2C(=O)N(Cc4ccccc4)C(=O)C23)cc1 (stereo not drawn) | 34 | . | 62* | 0.7 | 0.4 | 21
O=C(O)CC(c1cccc2ccccc12)n1cccc1 (stereo not drawn) | 51* | 4 | 23 | 0.5 | 0.8 | 21
Nc1cccnc1Sc1ccc(Cl)cc1 | . | -58 | . | . | . | 24
CCn1c(Cc2ccccc2)nnc1SCC(=O)Nc1nc(C)cs1 | . | -8 | . | . | . | -17
C=C(C)CSc1cc(C)c(C#N)c2nc3ccccc3n12 | . | 18 | . | . | . | .
CCN1C(=O)C(O)(CC(=O)c2ccc(-n3cccc3)cc2)c2ccccc21 (stereo not drawn) | . | -26 | . | . | . | .
CCNC(=O)NC(=O)C(C)OC(=O)C1CCN(S(=O)(=O)c2ccccc2C(=O)OC)CC1 (stereo not drawn) | . | -14 | . | . | . | .
CC1CCCCC1NC1=NCCS1 (stereo not drawn) | 3 | 4 | 18 | 1 | 0.8 | -21
NC1=NC(c2cn(-c3ccccc3)nc2-c2cccs2)n2c(nc3ccccc32)N1 (stereo not drawn) | -3 | -19 | -16 | 1 | 1.2 | -3
Cc1c(Cl)cccc1NC(=O)NCc1ccncc1 | . | 11 | . | . | . | .
O=C(NCc1cccs1)C1CCCN(c2nc3ccccc3o2)C1 (stereo not drawn) | 13 | . | 39 | 0.9 | 0.6 | 26
O=C(c1cccn2c(=O)c3cc(Br)ccc3nc12)N1CCN(c2ccccn2)CC1 | 59* | 19 | 10 | 0.4 | 0.9 | .
CCn1c(CC(=O)Nc2ccc(C)cc2)n[nH]c1=S | . | -12 | . | . | . | .
CCCCCc1ccc(S(=O)(=O)NCCc2ccncc2)cc1 | 97* | 7 | 100* | 0 | 0 | .
COC(=O)CN(c1ccc2c(c1)OCCO2)S(=O)(=O)c1ccccc1 | 64* | 10 | 84* | 0.4 | 0.2 | -8
CCOC(=O)c1c2ccc(OCC(=O)N/N=C/c3ccccc3C(F)(F)F)cc2n2ccccc12 | 59* | . | 16 | 0.4 | 0.8 | 29
COc1ccc(CCNc2oc(COc3ccccc3F)nc2C#N)cc1 | 97* | . | 94* | 0 | 0.1 | 62*
c1ccc(COc2cccc(CN3CCN(c4ccccn4)CC3)c2)cc1 | 70* | -4 | 44 | 0.3 | 0.6 | 3
CCc1nnc(NC(=O)Cn2c(=O)oc3ccccc32)s1 | 73* | 27 | 64* | 0.3 | 0.4 | .
Cc1c(C(=O)N2CCc3ccccc3C2)sc2nc(-c3ccccc3)cn12 | 53* | 15 | 59* | 0.5 | 0.4 | 1
CCOC(=O)C1CCN(Cc2ccccc2C(F)(F)F)CC1 | 34 | 27 | 26 | 0.7 | 0.7 | .

High-throughput results from PubChem BioAssay.
